The source of these data is PubChem BioAssay.

Test [1] in a line: optical density shifts of acrAB sulA E. coli – strain DRC41, OD650, 48 h, E. coli filamentation inducer project, primary screen (AID 1152).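 Also: E. coli MC1000 strain DRC41 lacking acrAB efflux pump and sulA.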 The following applies: higher = more signal, called active from +8 up or from −8 down.
A short description of test [2]: probe aLefty1 binding on compound microarray – biochemical, small-molecule microarray, 635/667 nm fluorescence, primary screen (AID 1153).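 Also: score merges spot fluorescence with signal-to-noise ratio from the scanned slide images.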 The following applies: higher = more signal.
A short description of test [3]: plasmodial surface anion channel blockers, osmotic lysis – cell-based, P. falciparum Indochina, OD700, 1 h, primary screen (AID 1154). The following applies: P. falciparum Indochina infected RBC osmotic lysis, higher = more signal, called active from +8 up or from −8 down.
Test [4] is described as follows: plasmodial surface anion channel blockers, osmotic lysis – cell-based, P. falciparum Indochina, OD700, 2 h, primary screen (AID 1155).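 Also: lysis reports solute entry through the parasite surface anion channel PSAC.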 The settings on record: P. falciparum Indochina infected erythrocytes, higher = more signal, called active from +8 up or from −8 down.
Test [5] is described as follows: changes in parasitized red cell lysis, either direction – P. falciparum Indochina, OD700, 3 h, PSAC antagonist project, primary screen (AID 1156). The following applies: P. falciparum-infected erythrocytes, osmotic lysis, higher = more signal, called active from +8 up or from −8 down.
The nature of test [6]: plasmodial surface anion channel blockers, osmotic lysis – cell-based, P. falciparum Indochina, OD700, 18 h, primary screen (AID 1157). The following applies: P. falciparum Indochina infected erythrocytes, osmotic lysis OD700, 18 h; higher = more signal, called active from +8 up or from −8 down.
Test [7] can be described thus: S6 kinase pathway phospho-S6 level changes – cell-based, A549, cytoblot, luminescence, serum-stimulated, primary screen (AID 1158).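 Also: serum-stimulated A549 lung adenocarcinoma cells; signal is phosphorylated S6 detected by cytoblot immunostaining with HRP secondary.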 The following applies: 5 h, higher = more signal.
Test [8] addresses NADPH oxidase 2 (Homo sapiens) (UniProt P04839). The experiment in a line: compounds shifting NOX2 Amplex Red fluorescence – cell-based, HEK293-NOX2, PMA-stimulated, NOX inhibitor project, primary screen (AID 1159). Also: test concentration not given here. The settings on record: 45 min, higher = more signal, called active from +8 up or from −8 down.
Test [9] deals with NADPH oxidase 4 (Homo sapiens) (UniProt Q9NPH5). Nature of the test: compounds shifting NOX4 Amplex Red fluorescence – cell-based, HEK293-NOX4, tetracycline-induced, NOX inhibitor project, primary screen (AID 1160). The settings on record: HEK293-NOX4, Amplex Red H2O2 fluorescence, 45 min; higher = more signal, called active from +8 up or from −8 down.
Test [10] has as its target NADPH oxidase 5 (Homo sapiens) (UniProt Q96PH1). The experiment in a line: compounds shifting NOX5 Amplex Red fluorescence – cell-based, HEK293-NOX5, NOX inhibitor project, primary screen (AID 1161). The following applies: HEK293-NOX5, ionomycin, 45 min, higher = more signal.
The nature of test [11]: compound effects on lung adenocarcinoma cell viability – A549, calcein-AM fluorescence, 48 h, basal, profiling panel (AID 1162). Also: test concentration not given here. The following applies: higher = more signal.
A short description of test [12]: compound effects on differentiated 3T3-L1 adipocyte viability – cell-based, 3T3-L1 adipocytes, calcein-AM fluorescence, 48 h, basal, profiling panel (AID 1163). Also: test concentration not given here. The following applies: 3T3-L1 adipocytes viability, higher = more signal.
Test [13] can be described thus: compound effects on hepatocellular carcinoma cell viability – HepG2, calcein-AM fluorescence, 48 h, basal, profiling panel (AID 1164). Also: test concentration not given here. The settings on record: higher = more signal.
Test [14] in a line: compound effects on multiple myeloma cell viability – MM1S, calcein-AM fluorescence, 48 h, basal, profiling panel (AID 1165).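 Also: viability of MM1S multiple myeloma cells under basal unstimulated conditions; test concentration not given here.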 The settings on record: higher = more signal.
Test [15] can be described thus: calcein-AM signal in unstimulated myeloma cells – cell-based, calcein-AM fluorescence, 48 h, PK04 Diversity Set, profiling panel (AID 1166).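 Also: cells grown under basal conditions without added stimulus; test concentration not given here.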 The following applies: RPMI8226 myeloma viability, higher = more signal.
Test [16] in a line: JC-1 mitochondrial signal, unstimulated HepG2 cells – cell-based, JC-1 fluorescence, 24 h, 100 nL compound, profiling panel (AID 1167). Also: test concentration not given here. The settings on record: HepG2 mitochondrial potential, higher = more signal.
Test [17] is described as follows: JC-1 mitochondrial signal, unstimulated adipocytes – cell-based, JC-1 fluorescence, 3T3-L1 adipocytes, 24 h, 100 nL compound, profiling panel (AID 1168). Also: test concentration not given here. The settings on record: JC-1 mitochondrial fluorescence, higher = more signal, called active from +8 up or from −8 down.
Test [18] can be described thus: JC-1 mitochondrial signal, unstimulated myeloma cells – cell-based, JC-1 fluorescence, RPMI8226, 24 h, 100 nL compound, profiling panel (AID 1169). Also: test concentration not given here. The following applies: JC-1 mitochondrial potential fluorescence, higher = more signal.
The nature of test [19]: JC-1 mitochondrial signal, unstimulated MM1S myeloma – cell-based, JC-1 fluorescence, 24 h, 100 nL compound, profiling panel (AID 1170). Also: test concentration not given here. The following applies: MM1S mitochondrial potential, higher = more signal.
Test [20] in a line: resazurin metabolic signal in A549 cells – cell-based, resazurin fluorescence, 24 h, PK04 Diversity Set, profiling panel (AID 1171). Also: test concentration not given here. The settings on record: A549 viability, higher = more signal, called active from +8 up or from −8 down.

Active and inactive are the calls of the source.

Sequence of NADPH oxidase 5 (Homo sapiens) (Q96PH1 whole entry, looked up): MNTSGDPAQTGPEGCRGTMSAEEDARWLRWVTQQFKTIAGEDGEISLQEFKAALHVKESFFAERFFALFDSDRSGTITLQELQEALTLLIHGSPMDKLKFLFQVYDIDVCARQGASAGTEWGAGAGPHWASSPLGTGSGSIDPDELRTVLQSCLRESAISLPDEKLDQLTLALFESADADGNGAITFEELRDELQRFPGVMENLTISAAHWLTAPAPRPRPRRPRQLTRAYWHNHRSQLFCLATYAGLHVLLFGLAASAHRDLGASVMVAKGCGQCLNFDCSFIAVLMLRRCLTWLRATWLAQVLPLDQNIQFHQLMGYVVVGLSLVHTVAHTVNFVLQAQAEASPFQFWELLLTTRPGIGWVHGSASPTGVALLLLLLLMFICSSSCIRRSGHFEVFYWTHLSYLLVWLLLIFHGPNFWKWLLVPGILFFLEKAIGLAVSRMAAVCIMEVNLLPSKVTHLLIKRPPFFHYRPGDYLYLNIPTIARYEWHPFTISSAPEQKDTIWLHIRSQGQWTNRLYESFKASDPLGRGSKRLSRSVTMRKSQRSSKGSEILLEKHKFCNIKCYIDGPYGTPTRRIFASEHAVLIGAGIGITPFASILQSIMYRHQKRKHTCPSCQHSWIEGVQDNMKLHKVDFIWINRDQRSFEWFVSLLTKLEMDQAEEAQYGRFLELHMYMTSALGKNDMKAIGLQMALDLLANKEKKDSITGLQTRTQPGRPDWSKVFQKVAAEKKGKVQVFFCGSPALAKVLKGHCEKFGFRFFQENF
Sequence of NADPH oxidase 2 (Homo sapiens) (P04839 whole entry, looked up): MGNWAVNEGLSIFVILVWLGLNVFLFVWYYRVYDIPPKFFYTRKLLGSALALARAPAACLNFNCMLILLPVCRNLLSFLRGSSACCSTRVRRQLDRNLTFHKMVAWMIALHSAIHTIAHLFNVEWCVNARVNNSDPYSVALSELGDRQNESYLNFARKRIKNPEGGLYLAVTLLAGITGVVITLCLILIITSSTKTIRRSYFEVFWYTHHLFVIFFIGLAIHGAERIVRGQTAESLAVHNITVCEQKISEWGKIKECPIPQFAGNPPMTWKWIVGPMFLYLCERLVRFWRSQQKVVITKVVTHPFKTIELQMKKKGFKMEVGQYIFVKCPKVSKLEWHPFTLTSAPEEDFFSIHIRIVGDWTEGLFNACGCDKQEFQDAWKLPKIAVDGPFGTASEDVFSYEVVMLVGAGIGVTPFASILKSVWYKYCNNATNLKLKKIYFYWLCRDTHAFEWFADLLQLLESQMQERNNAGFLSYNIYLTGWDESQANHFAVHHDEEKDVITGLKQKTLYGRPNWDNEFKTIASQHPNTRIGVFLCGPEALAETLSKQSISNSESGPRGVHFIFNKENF
Sequence of NADPH oxidase 4 (Homo sapiens) (Q9NPH5 whole entry, looked up): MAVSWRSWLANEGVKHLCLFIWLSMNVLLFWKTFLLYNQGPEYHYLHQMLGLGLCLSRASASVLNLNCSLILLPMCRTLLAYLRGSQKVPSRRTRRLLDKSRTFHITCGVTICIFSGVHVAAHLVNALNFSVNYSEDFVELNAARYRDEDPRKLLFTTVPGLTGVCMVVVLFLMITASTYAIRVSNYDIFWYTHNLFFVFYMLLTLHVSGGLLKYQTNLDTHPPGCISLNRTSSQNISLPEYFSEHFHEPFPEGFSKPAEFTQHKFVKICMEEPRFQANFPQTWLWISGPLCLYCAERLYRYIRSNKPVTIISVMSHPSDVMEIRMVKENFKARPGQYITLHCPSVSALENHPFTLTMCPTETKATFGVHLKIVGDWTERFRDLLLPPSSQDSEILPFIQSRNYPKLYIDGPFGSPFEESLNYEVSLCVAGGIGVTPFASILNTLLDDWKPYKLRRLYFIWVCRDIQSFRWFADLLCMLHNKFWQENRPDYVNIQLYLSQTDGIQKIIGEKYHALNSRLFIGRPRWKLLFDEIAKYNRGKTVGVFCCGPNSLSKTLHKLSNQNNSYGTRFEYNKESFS

Turning to `CCCNC(=O)[C@@]1(Sc2ccc(C)cc2)CC(=O)N(C2Cc3ccccc3C2)[C@@H]1c1ccc(CO)cc1I`, the z-score in [1] is 0.815 (inactive); in test [3], 9.9 (active); in [4], 2.14 (inactive); in [5], -0.377 (inactive); in test [6] it was 0.695 (inactive); in [7], -0.303. Moreover, the z-score in [8] is 0.716 (inactive); in [9], -0.892 (inactive); in [10], 0.67; in [11], 0.877; in test [12] it was 0.331; in test [13], 0.544. For the same compound, the z-score in test [14] is -1.54; in test [15] it was -1.85; in [16], -0.574; in test [17], -0.0979 (inactive); in [18], -0.778; in test [19] it was -0.987. For the same compound, in [20], the z-score was 0.309 (inactive). This compound yielded a composite z-score in test [2] of 0.844.

On to `COc1cc2c(cc1O)C=[N+](Cc1sc3ccccc3c1Cl)CC2`, for which the z-score is -0.569 (inactive) in [1]; 5.58 (inactive) in [3]; 2 (inactive) in test [4]; -0.703 (inactive) in test [5]; 1.58 (inactive) in test [6]; -0.336 in test [7]. The z-score in [8] is -3.84 (inactive); in test [9] it was -2.35 (inactive); in [10], -4.02; in test [11], -0.47; in test [12], 0.425; in test [13], -0.349. For the same compound, the z-score in test [14] was -0.278; in test [15] it was -0.133; in [16], -1.06; in test [17], -0.501 (inactive); in test [18] it was -0.143; in test [19] it was -0.598. Besides, in test [20], the z-score is 0.33 (inactive). In addition, the composite z-score in test [2] is 0.065.

In the case of `COC(=O)[C@@]1(Cc2ccc(OC)cc2)[C@H]2c3cc(C(=O)N4CCCC4)n(CCc4c[nH]c5ccc(OC)cc45)c3C[C@H]2CN1C(=O)c1ccccc1`, the z-score in [1] was -1.61 (inactive); in test [3], 4.25 (inactive); in test [4], 0.71 (inactive); in [5], 1.42 (inactive); in [6], 1.57 (inactive); in [7], 0.0592. Also, the z-score in test [8] was 0.547 (inactive); in test [9] it was 1.14 (inactive); in [10], 1.38; in test [11] it was -1.19; in test [12] it was -0.791; in test [13], -0.636. The z-score in test [14] is -1.52; in [15], -3.62; in test [16] it was -0.205; in test [17] it was -1.04 (inactive); in test [18], -0.819; in test [19], -1.86. For the same compound, in [20], the z-score is -2.3 (inactive). The composite z-score in test [2] turned out to be 0.894.

As to `C#CCN(Cc1ccccc1Br)[C@H](/C=C/c1ccccc1)[C@@H](O)Cc1ccccc1`, the z-score in [1] was 1.47 (inactive); in test [3] it was 1.22 (inactive); in [4], 0.535 (inactive); in test [5], -0.553 (inactive); in test [6], 0.132 (inactive); in [7], -0.135. Further, the z-score in [8] was -0.193 (inactive); in test [9] it was 0.109 (inactive); in [10], -0.639; in test [11], -0.892; in [12], -0.566; in [13], -1.54. Also, the z-score in [14] is -1.63; in test [15], -3.89; in [16], -2.68; in test [17], -0.694 (inactive); in test [18], -0.538; in [19], 0.42. The z-score in test [20] is 2.3 (inactive). Further, the composite z-score in [2] is 0.0999.

Turning to `COc1ccc(CCNC(=O)[C@@]2(Cc3ccccc3I)c3ccccc3C(=O)N(C3CCCCC3)[C@H]2c2ccc(CO)cc2)cc1`, the z-score in [1] is 0.535 (inactive); in test [3] it was 3.52 (inactive); in test [4], 0.502 (inactive); in test [5], 1.27 (inactive); in [6], -0.31 (inactive); in [7], 3.35. The z-score in [8] is 0.189 (inactive); in test [9], -1.09 (inactive); in [10], -2.19; in test [11], 1; in test [12] it was 2.42; in test [13] it was -0.449. Further, the z-score in test [14] is -1.93; in [15], -2.47; in test [16], 2.5; in test [17], 0.537 (inactive); in test [18], -0.184; in test [19], -1.17. Moreover, the z-score in test [20] is -0.584 (inactive). This compound also displayed a composite z-score in test [2] of -0.104.

Regarding `COC(=O)[C@@H]1N=C(c2ccc(OCCCO)cc2)O[C@@H]1C`, the z-score in test [1] is 0.608 (inactive); in test [3] it was 19 (active); in test [4] it was 2.23 (inactive); in test [5], 0.404 (inactive); in test [6], 0.448 (inactive); in test [7], 0.299. Also, the z-score in test [8] is -1.93 (inactive); in test [9], 0.134 (inactive); in test [10], -0.647; in [11], 0.0963; in test [12] it was -0.317; in [13] it was 0.958. Besides, the z-score is 0.916 in [14]; -0.086 in test [15]; 0.5 in test [16]; 0.797 (inactive) in test [17]; -0.155 in test [18]; -1 in test [19]. For the same compound, the z-score in test [20] was -0.155 (inactive). For the same compound, the composite z-score in test [2] came out at 0.0945.

For `CC(C)N1CC=CC23O[C@@H]4C=CCCOC(=O)C4[C@H]2C(=O)N(CCCO)[C@@H]3C1=O` (stereo not given in full), the z-score in test [1] was 2.91 (inactive); in test [3], -0.0633 (inactive); in [4] it was -0.706 (inactive); in [5] it was 1.3 (inactive); in test [6], -0.646 (inactive); in [7], 0.842. Moreover, the z-score in test [8] was -1.67 (inactive); in test [9], -2.17 (inactive); in test [10], -2.78; in test [11], -0.726; in [12], 1.36; in test [13], 0.292. For the same compound, the z-score was 0.756 in test [14]; -0.457 in test [15]; -0.568 in [16]; 0.128 (inactive) in test [17]; -0.303 in test [18]; -0.438 in test [19]. Moreover, the z-score in [20] is 0.446 (inactive). The composite z-score in test [2] worked out at 0.0656.

Consider `C#Cc1cc2ccccc2oc1=O`, for which the z-score in test [1] was -1.44 (inactive); in test [3], 3.02 (inactive); in [4], 0.858 (inactive); in [5], 0.898 (inactive); in test [6], 0.656 (inactive); in test [7] it was -0.668. For the same compound, the z-score in [8] was 0.0724 (inactive); in test [9] it was -1.35 (inactive); in [10], -0.807; in [11] it was -1.35; in test [12], -1.04; in test [13], -0.651. The z-score in [14] is -0.932; in [15], -0.414; in [16] it was -1.5; in test [17] it was 0.272 (inactive); in test [18], 0.923; in test [19], -0.99. In addition, the z-score in [20] is -0.629 (inactive). Further, in test [2], the composite z-score worked out at 0.228.

Consider `COC(=O)[C@]1(CCS(=O)(=O)c2ccccc2)N=C(c2ccc(OCCCO)cc2)O[C@@H]1c1ccccc1N=[N+]=[N-]`, for which the z-score in [1] is -1.59 (inactive); in test [3], 29.4 (active); in [4], 27.2 (active); in test [5], 4.22 (inactive); in test [6], 6.59 (inactive); in test [7], 0.188. Further, the z-score in test [8] was -2.07 (inactive); in test [9] it was 0.661 (inactive); in [10], -2.01; in test [11], -1.49; in test [12], 1.78; in test [13] it was -2.18. The z-score is -2.8 in test [14]; -3.33 in test [15]; 0.811 in [16]; -0.294 (inactive) in test [17]; -1.13 in test [18]; 0.546 in test [19]. Further, the z-score in test [20] is -3.46 (inactive). Further, the composite z-score in [2] was determined as 0.569.
